D2 PAM-1: D2 dopamine receptor (human) potentiation. P14416. HEK293 T-REx D2, calcium flux, EC20 dopamine potentiation. potentiation, % at 10 µM. hit rate 0.34% among 340,000;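 active means potentiation over 3 SD above the plate norm, cut at about 30% in these data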; further: 0% is about no effect
Target sequence (P14416 whole entry, looked up): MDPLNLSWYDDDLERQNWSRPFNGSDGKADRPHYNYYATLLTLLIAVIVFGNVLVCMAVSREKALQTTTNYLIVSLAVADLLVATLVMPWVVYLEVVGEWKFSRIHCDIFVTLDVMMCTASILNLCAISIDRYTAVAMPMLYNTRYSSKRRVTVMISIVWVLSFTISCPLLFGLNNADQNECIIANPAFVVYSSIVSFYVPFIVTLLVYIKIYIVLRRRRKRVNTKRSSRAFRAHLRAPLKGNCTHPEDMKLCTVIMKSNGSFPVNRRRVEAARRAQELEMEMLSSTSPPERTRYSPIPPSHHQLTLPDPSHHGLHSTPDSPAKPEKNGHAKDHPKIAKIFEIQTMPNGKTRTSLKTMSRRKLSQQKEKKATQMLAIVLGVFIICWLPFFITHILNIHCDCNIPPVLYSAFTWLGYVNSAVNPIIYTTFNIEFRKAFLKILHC
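Tetracycline-induced HEK293 T-REx cells force-coupled to calcium signalling expressed D2; compounds were pin-added after a 10 s baseline, read kinetically 180 s, then an EC20 dopamine challenge followed with a further 180 s calcium read.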
D2 antagonist: antagonists of human D2 dopamine receptor; P14416; HEK293 TREx D2 cells, calcium flux, dopamine EC80; inhibition, % at 10 µM; hit rate 2% among 340,000; AID 485344; in the data active means inhibition above about 30%; inactive means below that, where a call was filed; further: 0% is about no effect
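Compounds are added to dye-loaded, induced HEK293 T-REx cells coupled to calcium release via D2; after a 3 min kinetic read an EC80 dopamine stimulus is given and fluorescence is recorded for 3 more min.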
D2 ag-1: agonists of human D2 dopamine receptor; P14416; activation, % at 2 µM; AID 485358; hit rate 0.53% among 340,000; HEK293 T-REx D2 cells, calcium flux agonist mode;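 active means activation over 3 SD above normal in the single-dose calcium agonist read, cut at about 30% in these data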; further: 0% is about no effect
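HEK293 Trex D2 cells, tetracycline-induced, o/n 30 C 5% CO2; no-wash Ca dye, RT 30–90 min; 10-cycle baseline, 23 nl cpd added, kinetic Ca read 180 s; agonist hits = positive Ca response.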
D2 ag-2: human D2 receptor agonism in beta-arrestin assay | P14416 | activation, % (test concentration not listed) | AID 624465 | DiscoveRx PathHunter D2 beta-arrestin, luminescence, 90 min; 100% = 57 uM dopamine signal | hit rate 0.084% among 360,000; in the data active means activation above about 40%
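DiscoveRx PathHunter D2 beta-arrestin cells (2,100/well) attached overnight, then compound-stimulated 90 min at 37 C in HBSS/10 mM HEPES/0.1% Tween-20 buffer; beta-galactosidase complementation read by luminescence after 1 h at ambient temperature. Dopamine 57 uM final (EC100) as control.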
D2 PAM-2: positive allosteric modulators of human D2 dopamine receptor. DiscoveRx D2 beta-arrestin cells, luminescence, 90 min; 100% = 57 uM dopamine signal. P14416. AID 624464. hit rate 0.23% among 360,000. potentiation, % (concentration not given with the values); in the data active means potentiation above about 50%
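PathHunter D2 cells, attached overnight at 37 deg C, received compound in DMSO plus dopamine at EC20 (50 nM final) for 90 min at 37 deg C. Beta-arrestin recruitment was read as luminescence after 1 h with detection reagent at ambient temperature.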
Active calls of the source: *. The list is not random: actives were taken first. Their share in the collection is about 2.4%.

Results for O=C(CSc1nnc(-c2ccccc2)c(-c2ccccc2)n1)NCc1ccco1 ?
D2 PAM-1: 6.5; D2 antagonist: 40.0*; D2 ag-1: 0.4; D2 ag-2: -3.2; D2 PAM-2: -3.4

Results for COc1ccccc1CNC(=O)CCNS(=O)(=O)c1ccc2c(c1)oc(=O)n2C ?
D2 PAM-1: -18.6; D2 antagonist: 67.0*; D2 ag-1: -2.7; D2 ag-2: -0.1; D2 PAM-2: -5.8

What do the screens show for `COc1ccc(-c2nnc(SCC(=O)NC3CCCC3)nc2-c2ccc(OC)c(OC)c2)cc1OC`?
D2 PAM-1: 7.1; D2 ag-1: -0.3

What do the screens show for `Cc1ccc(S(=O)(=O)NC(CC(=O)O)c2cccs2)cc1` (stereo unspecified)?
D2 PAM-1: -0.3; D2 antagonist: -2.7; D2 ag-1: 0.3; D2 ag-2: 6.4; D2 PAM-2: 8.4

Results for CCOC(=O)Cn1c(=O)n(C2CCCCC2)c2nc(-c3ccc(Cl)cc3)nc(C(N)=O)c21 ?
D2 PAM-1: 10.7; D2 ag-1: 0.0

Results for CC(=O)N1c2ccc(S(=O)(=O)NCC3CCC(C(=O)Nc4ccc(C)cn4)CC3)cc2CC1C (stereo unspecified) ?
D2 PAM-1: 34.2*; D2 antagonist: -13.6; D2 ag-1: -0.1; D2 ag-2: 1.4; D2 PAM-2: -9.8

Results for CCOC(=O)c1cccc(NC(=O)N2CC(CC)Sc3ccccc32)c1 (stereo unspecified) ?
D2 PAM-1: 4.4; D2 ag-1: -0.9

What do the screens show for `Cc1ccc2cccc(NC(=O)c3ccc(-c4cccc(Cl)c4Cl)o3)c2n1`?
D2 PAM-1: -1.0; D2 ag-1: -1.2

Results for Cc1ccc(N2C(=O)C3C4C=CC(C4)C3C2=O)cc1 (stereo unspecified) ?
D2 PAM-1: 51.1*; D2 antagonist: -0.1; D2 ag-1: 1.1; D2 ag-2: -2.8; D2 PAM-2: -4.3

How did COc1cc(N)c(Cl)cc1C(=O)OCC(=O)N1CCc2ccccc21 do in these assays?
D2 PAM-1: 7.1; D2 antagonist: -3.1; D2 ag-1: 1.5; D2 ag-2: 0.7; D2 PAM-2: -2.9

Results for Fc1ccc(NC(=S)NC2CCN(Cc3ccccc3)CC2)cc1 ?
D2 ag-2: -2.3; D2 PAM-2: 24.7

How did S=C(NCc1ccco1)Nc1ccccc1 do in these assays?
D2 PAM-1: 8.3; D2 antagonist: 30.6*; D2 ag-1: -0.2; D2 ag-2: 2.3; D2 PAM-2: -3.1

Results for C/C=C(\C)CN1CCN(c2cc(C)ccc2C)CC1 ?
D2 PAM-1: 10.7; D2 antagonist: -3.1; D2 ag-1: 0.1; D2 ag-2: 2.6; D2 PAM-2: -20.5

What do the screens show for `CCOc1cc(C(=O)Nc2ccc(-c3nc4ccccc4s3)cc2Cl)cc(OCC)c1OCC`?
D2 PAM-1: 4.7; D2 ag-1: -1.8

Results for Fc1ccccc1N1CCN(CCCc2ccccc2)CC1 ?
D2 PAM-1: -19.4; D2 antagonist: 74.0*; D2 ag-1: 7.9; D2 ag-2: -2.8; D2 PAM-2: -9.4

Results for O=C(Cc1nc2ccccc2[nH]1)c1ccc(Cl)cc1 ?
D2 PAM-1: 44.1*; D2 antagonist: -19.4; D2 ag-1: 0.6; D2 ag-2: -2.3; D2 PAM-2: -3.2

Results for Cc1cc(/C=N/n2cnnc2)c(C)n1-c1ccc(C(=O)O)cc1 ?
D2 PAM-1: 5.7; D2 antagonist: 2.9; D2 ag-1: -1.3; D2 ag-2: -1.2; D2 PAM-2: -2.6

Results for COc1ccc(Cc2nnc(NC(=O)c3c(-c4ccccc4)noc3C)s2)cc1OC ?
D2 PAM-1: 3.4; D2 antagonist: 3.1; D2 ag-1: 2.0

Results for COc1ccc(N(C)C(=O)c2cc(S(=O)(=O)N3CCc4ccccc43)cn2C)c(OC)c1 ?
D2 PAM-1: 0.9; D2 ag-1: 0.3

What do the screens show for `Cc1ccc(-c2nnc(Nc3cccc(C(F)(F)F)c3)c3ccccc23)cc1S(=O)(=O)N1CCOCC1`?
D2 PAM-1: 7.1; D2 ag-1: 1.2

Results for CCN(C(=O)CN(C)S(=O)(=O)c1ccc2c(c1)c(=O)n(C)c(=O)n2C)c1ccc(OC)cc1 ?
D2 PAM-1: -0.9

What do the screens show for `CCN(Cc1ccccc1)S(=O)(=O)c1ccc2c(c1)CC(C)N2C(=O)C1CCC1` (stereo unspecified)?
D2 PAM-1: -4.0; D2 ag-1: 0.6

How did Cc1ccc(CNc2ccc(O)cc2)cc1 do in these assays?
D2 antagonist: -6.2; D2 ag-1: 1.1; D2 ag-2: inconclusive; D2 PAM-2: 69.8*

Results for OC(COCc1ccccc1)CN1CCc2ccccc2C1 (stereo unspecified) ?
D2 PAM-1: -26.6; D2 antagonist: 46.9*; D2 ag-1: -0.3; D2 ag-2: -0.9; D2 PAM-2: -27.5

How did CC1(C)CC(=O)C/C(=N\NC(=O)C2CC23CCC3)C1 (stereo unspecified) do in these assays?
D2 PAM-1: -4.8; D2 antagonist: 47.1*; D2 ag-1: 0.9; D2 ag-2: -3.4; D2 PAM-2: -2.0

How did CCOC(=O)C1CCCN(Cc2nc(N)nc(Nc3ccccc3)n2)C1 (stereo unspecified) do in these assays?
D2 PAM-1: -20.3; D2 antagonist: 46.4*; D2 ag-1: 0.3; D2 ag-2: -3.3; D2 PAM-2: -36.0

What do the screens show for `CCCn1c2ccccc2c2cnn(CC(=O)NCCc3cc(OC)ccc3OC)c(=O)c21`?
D2 PAM-1: -9.2; D2 ag-1: -1.6

What do the screens show for `Cc1ccc(NC(=O)c2ccc(OCc3c(C)noc3C)cc2)nc1`?
D2 PAM-1: -3.5; D2 antagonist: 34.1*; D2 ag-1: -1.3; D2 ag-2: -0.3; D2 PAM-2: 4.6

Results for CCOC(=O)c1c(C)[nH]c(C(=O)COC(=O)C2CC2)c1C ?
D2 PAM-1: -7.9; D2 antagonist: -8.7; D2 ag-1: -0.3; D2 ag-2: -0.4; D2 PAM-2: -3.2

Results for COCCN(C(=O)Cc1coc2cc(C)c(C)cc12)c1c(N)n(Cc2ccccc2)c(=O)[nH]c1=O ?
D2 PAM-1: 0.6; D2 antagonist: 3.9; D2 ag-1: -0.1; D2 ag-2: 0.1; D2 PAM-2: -6.5

What do the screens show for `Cc1cc(=O)c2cc(C(=O)Nc3ccc(C)c(C)c3)ccc2[nH]1`?
D2 PAM-1: 10.6; D2 ag-1: 0.8

How did Cc1ccc(N2CC(C(=O)OCc3ccc([N+](=O)[O-])cc3)CC2=O)cc1 (stereo unspecified) do in these assays?
D2 PAM-1: 30.6*; D2 antagonist: -16.5; D2 ag-1: 0.5; D2 ag-2: -1.4; D2 PAM-2: -2.5

Results for CCc1ccc(NC(=O)CSc2ccc3nc(-c4ccc(OC)cc4)cn3n2)cc1 ?
D2 PAM-1: 3.8; D2 ag-1: -0.9

Screens: PubChem, National Center for Advancing Translational Sciences (NCATS)
